# In PubChem BioAssay (NCI):
# Compounds without any hit were thinned out: in the full panel of roughly 83,000, 20% have a hit.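 Single-dose data. Exposure time 48 hours. Values below 10 considered active.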 Active and inactive are the calls of the source.
# System: MDA-MB-231 breast
# Test: NCI-60 one-dose screen, 48 h (100 = growth as untreated, 0 = no growth, -100 = all killed)
# Conditions: 10 µM unless noted
row,Compound,growth
1,COc1cc(C2CC(=O)Nc3c2cnn3C)cc(OC)c1OC (stereo unspecified),118% (inactive)
2,COc1cc2c(c(OC)c1O)C(=O)C(OC)C(c1ccc(O)c(O)c1)O2 (stereo unspecified),-8.18% (active)
3,CCOC(=O)C1C(=O)C=C(c2ccccc2)CC1c1sc(N(C)Cc2ccccc2)nc1Cl (stereo unspecified),82.9% (inactive)
4,CC(C)[C@@H]1C=C2CC[C@H]3[C@](C)(CN)CCC[C@]3(C)[C@H]2CC1,61.3% (inactive)
5,CC1(C)CN(CCNc2nccc(-c3c(-c4cccc(O)c4)nc4sccn34)n2)S(=O)(=O)N1,53.8% (inactive)
6,CCNC(=O)c1ccc2c(c1)nc(-c1ccc(Cl)cc1)n2-c1cc(C(C)(C)C)[nH]n1,64.3% (inactive)
7,CCc1c(C)c2ccc(O)c(-c3cc(-c4ccccc4)c(C#N)c(=O)[nH]3)c2oc1=O,72.6% (inactive)
8,C=C(C)[C@@H]1CC[C@]2(C(=O)NS(=O)(=O)c3ccccc3)CC[C@]3(C)[C@H](CC[C@@H]4[C@@]5(C)CC[C@H](OC(=O)NS(=O)(=O)c6ccccc6)C(C)(C)[C@@H]5CC[C@]43C)[C@@H]12,39.7% (inactive)

# System: RXF 393 renal
# Test: as above
# Conditions: 10 µM unless noted
row,Compound,growth
1,COc1ccc(/C=C/c2nc3ccccc3c(=O)n2-c2ccc(C#Cc3ccc(C(C)(C)C)cc3)cc2C)c(OC)c1,113% (inactive)
2,Cc1cc(O)c2cc3c(O)c(O)ccc3cc2c1,107% (inactive)
3,COc1ccc(-c2nc3ccccc3n3cccc23)cc1,135% (inactive)
4,CCOC(=O)c1cc(C(=O)OCC)c(C)nc1C,117% (inactive)
5,CN1C(=O)N(C)C2C1NN=c1s/c(=C\c3ccc(Br)cc3)c(=O)n12 (stereo unspecified),9.08% (active)
6,O=C1OCC2=C1C(c1ccccc1)c1cc3c(cc1N2CCO)OCO3 (stereo unspecified),24.8% (inactive)
7,CCC1N=C(N)N=C(N)N1c1ccc(Cl)cc1 (stereo unspecified),89.3% (inactive)
8,COc1cc(OC)cc(-c2ccc(-c3ccc(C(=N)N)s3)s2)c1,-73.9% (active)
9,Cc1cccc(N=NC(=S)NNc2cccc(C)c2)c1,115% (inactive)
10,CCn1c(Cc2ccccc2Nc2c(Cl)cccc2Cl)nnc1SCC(=O)Nc1cccc(OC)c1,90% (inactive)
11,NC(=S)N1N=C(c2ccc(Cl)cc2)CC1c1cc2ccccc2[nH]c1=O (stereo unspecified),123% (inactive)
12,CC(C)c1nc2ccccc2n1CC(=O)N/N=C/c1cccc(O)c1,104% (inactive)
13,COc1ccc(Oc2nc(Nc3ccc(N4CCOCC4)cc3)ncc2NC(=O)Nc2cccc(OC)c2)cc1,39.4% (inactive)
14,Clc1cccc(CNc2c3ccccc3nc3ccccc23)c1,19% (inactive)
15,O=C1OCC2=C1C(c1ccccc1)c1cc3c(cc1N2CCO)CCC3 (stereo unspecified),11% (inactive)
16,C=C1C(=O)O[C@H]2[C@H]1CC/C(COC(=O)NCc1[nH]nc3ccccc13)=C\CC[C@@]1(C)O[C@@H]21,-18.3% (active)
17,CC(=O)Oc1c(Cl)c(Cl)c(Cl)c(Cl)c1Cl,116% (inactive)
18,CC(=O)Nc1c(Br)cc2c(c1Br)Cc1cc(Br)ccc1-2,92% (inactive)
19,Cc1ccc(C(CN(C)C)C(=O)c2ccccc2)cc1 (stereo unspecified),43.6% (inactive)

row,Compound,growth
1,CCOC(=O)C(CCCCC(NC(C)=O)(C(=O)OCC)C(=O)OCC)(NC(C)=O)C(=O)OCC,102% (inactive)
2,O=[N+]([O-])c1ccc(SSc2ccc([N+](=O)[O-])cc2Cl)c(Cl)c1,120% (inactive)
3,COc1cc(/C=C2\CN(C(=O)OC(C)(C)C)C/C(=C\c3ccc(O)c(OC)c3)C2=O)ccc1O,102% (inactive)
4,O=S1(=O)NCCN1CCNc1nccc(-c2c(-c3cccc(O)c3)nc3sccn23)n1,111% (inactive)
5,CNCCCn1c2c(c3ccc(Cl)cc3c1=O)C(=O)c1cc(OC)cnc1-2,61.2% (inactive)
6,O=C(/C=C/c1ccccc1)c1c[nH]c2ccccc2c1=O,18.1% (inactive)
7,N=C(N)c1ccc(-c2ccc(-c3ccco3)o2)cc1F,34.1% (inactive)
8,C[C@@H]1N=C(c2ccc3ccccc3c2)Nc2nc3ccccn3c2C1=O,49.9% (inactive)
9,COc1ccc2[nH]cc(C3(c4c[nH]c5ccc(OC)cc45)C(=O)Nc4ccc(F)cc43)c2c1,78.8% (inactive)
10,CC(=O)Nc1ccc(/C=N/N2CCCCCC2)cc1,105% (inactive)
11,COc1cc(-c2nn(C(=O)NCCN3CCN(C)CC3)cc2-c2ccncc2)ccc1Cl,42.3% (inactive)
12,COc1cc(C2CC(=O)Nc3c2cnn3C)cc(OC)c1OC (stereo unspecified),124% (inactive)
13,COc1cc2c(c(OC)c1O)C(=O)C(OC)C(c1ccc(O)c(O)c1)O2 (stereo unspecified),17.1% (inactive)
14,CCOC(=O)C1C(=O)C=C(c2ccccc2)CC1c1sc(N(C)Cc2ccccc2)nc1Cl (stereo unspecified),91.7% (inactive)
15,CC(C)[C@@H]1C=C2CC[C@H]3[C@](C)(CN)CCC[C@]3(C)[C@H]2CC1,87.9% (inactive)
16,CC1(C)CN(CCNc2nccc(-c3c(-c4cccc(O)c4)nc4sccn34)n2)S(=O)(=O)N1,57.1% (inactive)
17,CCNC(=O)c1ccc2c(c1)nc(-c1ccc(Cl)cc1)n2-c1cc(C(C)(C)C)[nH]n1,36.2% (inactive)
18,CCc1c(C)c2ccc(O)c(-c3cc(-c4ccccc4)c(C#N)c(=O)[nH]3)c2oc1=O,99.2% (inactive)
19,C=C(C)[C@@H]1CC[C@]2(C(=O)NS(=O)(=O)c3ccccc3)CC[C@]3(C)[C@H](CC[C@@H]4[C@@]5(C)CC[C@H](OC(=O)NS(=O)(=O)c6ccccc6)C(C)(C)[C@@H]5CC[C@]43C)[C@@H]12,-25.9% (active)
